Assay results as given in the supplement of paper PMC3334620.
Over roughly 33,000 sequences, “E-score (-0.5 to 0.5)” has its median near -0.015; the highest 2% begin near 0.3. For the sample, the highest values were picked, then their nearest neighbours and some sequences at random.

Biological target: T1, Abf1 (UniProt P14164)
T1 sequence: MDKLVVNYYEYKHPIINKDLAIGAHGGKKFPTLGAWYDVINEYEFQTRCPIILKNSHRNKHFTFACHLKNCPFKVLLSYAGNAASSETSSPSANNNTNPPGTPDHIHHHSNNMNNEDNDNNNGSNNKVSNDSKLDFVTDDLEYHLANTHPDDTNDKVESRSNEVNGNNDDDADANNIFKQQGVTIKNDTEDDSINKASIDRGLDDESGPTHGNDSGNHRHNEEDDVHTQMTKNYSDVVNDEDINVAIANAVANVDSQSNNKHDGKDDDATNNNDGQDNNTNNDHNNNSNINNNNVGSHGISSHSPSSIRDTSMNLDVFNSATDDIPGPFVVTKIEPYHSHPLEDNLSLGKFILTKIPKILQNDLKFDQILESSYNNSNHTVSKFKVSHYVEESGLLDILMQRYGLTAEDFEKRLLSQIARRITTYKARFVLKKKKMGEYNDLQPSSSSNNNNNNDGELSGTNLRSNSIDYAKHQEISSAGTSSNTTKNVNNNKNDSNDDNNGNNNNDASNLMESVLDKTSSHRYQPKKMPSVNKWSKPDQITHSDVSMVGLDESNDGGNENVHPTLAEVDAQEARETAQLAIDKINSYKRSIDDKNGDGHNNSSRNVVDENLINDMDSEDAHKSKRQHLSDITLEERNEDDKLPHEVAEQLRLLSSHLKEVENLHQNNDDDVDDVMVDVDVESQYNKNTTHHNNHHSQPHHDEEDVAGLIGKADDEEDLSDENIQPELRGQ
Assay: PBM E-score (8-mer binding enrichment) (E-score (-0.5 to 0.5)); higher = stronger / more preferred TF binding
Settings: protein concentration: 200 nM; construct: GST-full length
Method: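 Universal 'all 10-mer' protein binding microarrays (Agilent AMADID 015681) probed with GST-tagged S. cerevisiae TFs (full-length or DBD) made by in vitro transcription/translation (PURExpress), about 100-200 nM. Bound TF was detected with fluorescent anti-GST. Each ungapped 8-mer (which stands for itself and its reverse complement) is scored by the PBM enrichment score (E-score), a modified Wilcoxon-Mann-Whitney statistic from -0.5 to +0.5, computed with the Universal PBM Analysis Suite. Scale: above 0.35 generally sequence-specific binding.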

Sequence	PBM E-score
AGTATAAC	0.194
GATCACTA	0.389
CTTTACCC	-0.141
ACAGGTAC	-0.146
AATACTTC	-0.0521
CCTAAACA	-0.224
ACCCTTCA	-0.0788
GCCGTTGA	0.173
TCAGTAGA	-0.0357
AACGGACT	-0.0919
GCTCCTGA	-0.23
AGGTGTCA	-0.0121
AGACGACC	0.0722
AAACCGGA	0.00218
GCACGAAA	0.336
CCGTCGCA	0.282
ATTGATAG	-0.0465
AGCCGTAA	0.193
ATCGTAGA	0.28
CAGAGGAA	-0.148
AGATGACC	0.132
AGATCAAT	0.12
ACCACGCT	-0.0224
ATACGTAA	0.24
AGGTGACG	0.0988

Sequence	PBM E-score
AATCGTGC	0.311
ACGTCTAA	0.196
CCTATTCC	-0.139
ATTCTGTG	0.00625
AATTCTCG	0.162
AGGTCACT	0.304
GCGACGCA	0.196
CTTGCATA	0.0552
ACCGTCAG	0.0392
GACGACAC	0.252
TATTAATA	0.00602
AATACTAC	0.301
ACTGGAGA	-0.174
ATCGTACG	0.394
TGATCCCA	-0.0944
ATTGCGTG	-0.126
ATATACGA	0.324
CATGATGA	0.365
ACTGACTC	-0.262
ACGGCGCT	0.09
ATCATCGA	0.175
ACGAAAGG	0.276
ATCACTCA	0.369
GACAGACA	0.119
GTAATAAA	0.313

Sequence	PBM E-score
CGTTATCA	0.205
GCCGTAGA	0.371
AAGATAAC	0.171
AGCACCAC	-0.214
GACGATAA	0.363
CGCGCAGA	0.103
ATACTTGA	-0.0426
TCGTATCA	0.331
ACGTCACG	0.326
CGTACAAG	0.357
AGGCCTTG	-0.302
ATGTGATG	0.0498
GCTCGTAA	0.118
CTGCCCTA	-0.132
AATCACCC	0.195
AAGAGGAA	-0.0719
ATCGCAGC	-0.0387
CAGTGATA	0.377
CACAAAAG	-0.0552
CCTATTTC	0.095
ATACGGTG	0.297
AGGTCACG	0.235
ACGACCAC	0.131
AAATGATG	0.318
ATTGATGC	0.0481

Sequence	PBM E-score
ATGTCGGG	0.0062
ATCGGTCC	-0.295
CTTAGGGC	-0.183
GATGTCAC	0.395
ACGTACTA	0.188
ACGATATC	0.321
GGGGAATA	-0.112
AGACGTTG	0.109
CGAGACTC	0.0667
CCAGTGAG	-0.251
TATCGTGA	0.286
CAGAGTTC	-0.228
ATGATAGG	0.116
AGTTCGTG	0.326
GTATAATA	0.299
CGTGATGA	0.31
CGTCCTAC	-0.0375
GGCGTATA	-0.0363
ATCATTAG	0.279
CGATATCA	0.363
CGTCGTAC	0.399
CACGACCG	-0.0182
TCAGGCGA	0.0781
CCTTGAAG	-0.111
CATGTAAG	-0.112

Sequence	PBM E-score
ATACGGCA	0.376
CTCGACAA	-0.0758
ATGATCCA	0.0885
ATGATCAT	0.387
GCCAGCAC	-0.0263
AAGTGACC	0.252
AGATATCG	0.11
CAGGATGA	0.197
ATCACGCA	0.272
CATTCGTC	0.222
CTATATCA	0.267
CGCCGTAC	0.315
GCCGTATA	0.379
AGTATCGC	0.0404
AGAATGAA	0.144
CGAGTGAC	0.358
ACCGAGGT	-0.113
GAATGAAA	-0.0868
GTTTCGTA	0.26
ACTACGAA	0.205
ACCGGACG	-0.0917
ATCACGAA	0.256
ATTTTACC	0.11
GTAGTCAA	0.106
AAGTGTTC	-0.0135

Sequence	PBM E-score
ATGATATA	0.403
CATTCGTA	0.308
CGTTCGAC	0.122
GGGTTATA	-0.105
CGGATAGA	0.147
GTGTACTA	0.165
AGCCGGTA	-0.013
CGTATACG	0.195
CTTCTATC	0.0251
AGAGGGTC	-0.274
AAGGGACC	0.0128
TTGACAAA	0.182
TATCACGA	0.366
CACGACGG	0.356
CACGTGCA	0.139
GCGAACTA	-0.0767
ACACGAAG	0.269
GAACTCTC	-0.211
ACGCGGGC	-0.0155
ATCGGGTC	-0.0582
TCGGCGAA	0.00757
CGATCACC	0.0211
ATCATCAG	0.16
CAGTAATG	-0.0287
TAGACGAA	0.338

Sequence	PBM E-score
CTAGGAGA	-0.236
TTACGAAA	0.279
AAACCGCG	-0.0683
ATCAGGAC	0.103
GGCTCTCA	-0.224
TATGCACA	0.018
AGTCATGA	0.149
ACTCGTAG	0.16
ATATAATA	0.0977
AGAATGAC	0.255
AGGTGACC	0.14
CCACGAAC	0.338
AACGATAG	0.265
CGTCATAG	0.143
CCTCCCAC	-0.188
CCGGTTCC	-0.286
AAATTCGT	0.328
CTAGATCA	0.161
CACTTCAG	0.0421
CGTCACTA	0.374
AGAATGTC	0.188
GATAAATA	0.257
